Structures are written as SMILES.

The target in assay [1] is T1, CDK3/cyclin E (Homo sapiens) (UniProt P24864+O96020+Q00526). Conditions: at 1 µM.
The target in assay [2] is T1, CDK3/cyclin E (Homo sapiens). Conditions: at 10 µM.
Assay [3] has as its target T2, Cyclin-dependent kinase 5/CDK5 activator 1 (Homo sapiens) (UniProt Q00535+Q15078). Conditions: at 1 µM.
Assay [4] concerns the target T2, Cyclin-dependent kinase 5/CDK5 activator 1 (Homo sapiens). Conditions: at 10 µM.
The target is the same in assay [5]. Conditions: at 10 µM. The source holds these as a separate data set.
Assay [6] has as its target T3, CDK6/cyclin D3 (Homo sapiens) (UniProt P30281+Q00534). Particulars: at 1 µM.
Assay [7] concerns the target T3, CDK6/cyclin D3 (Homo sapiens). Particulars: at 10 µM.
In assay [8] the target is T4, Cyclin-dependent kinase 7/ cyclin H (Homo sapiens) (UniProt P51946+P50613). Particulars: at 1 µM.
The target of assay [9] is T4, Cyclin-dependent kinase 7/ cyclin H (Homo sapiens). Particulars: at 10 µM.
Assay [10] has as its target T5, CDK9/cyclin T1 (Homo sapiens) (UniProt O60563+P50750). Conditions: at 1 µM.
The target of assay [11] is T5, CDK9/cyclin T1 (Homo sapiens). Particulars: at 10 µM.
The target in assay [12] is T6, Serine/threonine-protein kinase Chk1 (Homo sapiens) (UniProt O14757).
T6 sequence (whole entry): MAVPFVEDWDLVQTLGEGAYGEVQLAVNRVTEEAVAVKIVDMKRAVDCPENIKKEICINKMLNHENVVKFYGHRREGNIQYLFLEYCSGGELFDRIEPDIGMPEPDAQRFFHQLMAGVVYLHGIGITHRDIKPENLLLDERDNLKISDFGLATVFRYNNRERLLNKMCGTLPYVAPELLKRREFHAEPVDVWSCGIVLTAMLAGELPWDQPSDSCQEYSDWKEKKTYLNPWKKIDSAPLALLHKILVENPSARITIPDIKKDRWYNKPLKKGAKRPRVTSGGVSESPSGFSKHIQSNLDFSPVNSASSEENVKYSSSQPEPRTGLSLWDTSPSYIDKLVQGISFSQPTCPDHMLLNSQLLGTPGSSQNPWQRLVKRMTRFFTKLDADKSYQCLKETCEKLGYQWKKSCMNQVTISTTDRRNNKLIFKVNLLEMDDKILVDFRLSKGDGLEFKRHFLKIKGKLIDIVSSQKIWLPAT
Particulars: at 1 µM.

Assay [13] has as its target T6, Serine/threonine-protein kinase Chk1 (Homo sapiens). Particulars: at 10 µM.
The target in assay [14] is Serine/threonine-protein kinase Chk2 (Homo sapiens) (UniProt O96017). Particulars: at 1 µM.
Assay [15] has the same target. Conditions: at 10 µM.
Assay [16] has as its target Casein kinase I isoform gamma-1 (Homo sapiens) (UniProt Q9HCP0). Conditions: at 1 µM.
Assay [17] has the same target. Particulars: at 10 µM.
Assay [18] deals with Casein kinase I isoform delta (Homo sapiens) (UniProt P48730). Particulars: at 1 µM.
Assay [19] shares this target. Particulars: at 10 µM.
Assay [20] has as its target T2, Cyclin-dependent kinase 5/CDK5 activator 1 (Homo sapiens). Particulars: at 1 µM. The source holds these as a separate data set.

Casein kinase I isoform delta (Homo sapiens), sequence (P48730 whole entry, looked up, canonical isoform): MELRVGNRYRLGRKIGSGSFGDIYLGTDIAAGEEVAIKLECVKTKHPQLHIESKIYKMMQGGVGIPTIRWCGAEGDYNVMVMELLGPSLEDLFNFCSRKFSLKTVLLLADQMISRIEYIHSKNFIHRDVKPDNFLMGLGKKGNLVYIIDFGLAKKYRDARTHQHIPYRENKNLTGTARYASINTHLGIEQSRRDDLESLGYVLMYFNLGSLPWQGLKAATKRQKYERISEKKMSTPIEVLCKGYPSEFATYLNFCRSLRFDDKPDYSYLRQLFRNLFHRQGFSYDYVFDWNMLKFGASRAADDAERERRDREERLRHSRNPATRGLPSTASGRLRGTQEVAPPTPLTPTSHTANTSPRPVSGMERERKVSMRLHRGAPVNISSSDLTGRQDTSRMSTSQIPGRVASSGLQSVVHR
T2 sequence (Q00535 whole entry): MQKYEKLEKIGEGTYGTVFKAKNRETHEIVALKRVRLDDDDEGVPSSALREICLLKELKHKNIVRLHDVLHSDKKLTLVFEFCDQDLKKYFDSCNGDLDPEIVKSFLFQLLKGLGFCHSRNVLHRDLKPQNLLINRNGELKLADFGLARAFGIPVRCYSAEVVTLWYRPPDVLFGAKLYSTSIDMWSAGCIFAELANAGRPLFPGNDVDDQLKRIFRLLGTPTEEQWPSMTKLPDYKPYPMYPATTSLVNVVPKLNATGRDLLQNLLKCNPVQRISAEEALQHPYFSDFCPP
T2 sequence (Q15078 99-307 partner limits assumed): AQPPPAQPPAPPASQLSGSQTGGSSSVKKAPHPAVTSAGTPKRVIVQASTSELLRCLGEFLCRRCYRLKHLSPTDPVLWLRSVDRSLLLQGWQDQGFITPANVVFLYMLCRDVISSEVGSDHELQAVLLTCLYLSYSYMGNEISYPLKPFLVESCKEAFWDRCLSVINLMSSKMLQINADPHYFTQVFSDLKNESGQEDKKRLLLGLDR
T1 sequence (O96020 whole entry, looked up): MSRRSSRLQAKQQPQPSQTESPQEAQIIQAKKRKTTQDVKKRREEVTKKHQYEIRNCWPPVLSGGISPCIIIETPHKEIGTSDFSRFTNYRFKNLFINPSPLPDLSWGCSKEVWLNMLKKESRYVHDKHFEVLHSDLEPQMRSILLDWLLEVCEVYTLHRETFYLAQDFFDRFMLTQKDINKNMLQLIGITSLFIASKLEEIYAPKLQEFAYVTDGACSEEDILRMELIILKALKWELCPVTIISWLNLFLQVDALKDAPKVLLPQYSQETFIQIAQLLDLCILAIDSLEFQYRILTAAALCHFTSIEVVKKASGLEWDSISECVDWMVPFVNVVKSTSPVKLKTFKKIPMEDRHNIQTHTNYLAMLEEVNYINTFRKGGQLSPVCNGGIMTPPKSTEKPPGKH
T1 sequence (P24864 whole entry, looked up): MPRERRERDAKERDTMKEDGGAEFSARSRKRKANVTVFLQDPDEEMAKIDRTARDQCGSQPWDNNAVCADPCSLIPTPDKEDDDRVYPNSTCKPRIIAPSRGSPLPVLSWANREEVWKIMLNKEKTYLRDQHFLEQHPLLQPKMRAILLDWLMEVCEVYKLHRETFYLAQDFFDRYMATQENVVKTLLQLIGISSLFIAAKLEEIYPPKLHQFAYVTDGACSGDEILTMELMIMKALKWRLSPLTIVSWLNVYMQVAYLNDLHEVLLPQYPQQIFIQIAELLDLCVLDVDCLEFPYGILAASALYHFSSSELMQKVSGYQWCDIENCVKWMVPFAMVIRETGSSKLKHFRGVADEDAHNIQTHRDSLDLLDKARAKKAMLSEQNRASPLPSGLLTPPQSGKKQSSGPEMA
T1 sequence (Q00526 whole entry, looked up): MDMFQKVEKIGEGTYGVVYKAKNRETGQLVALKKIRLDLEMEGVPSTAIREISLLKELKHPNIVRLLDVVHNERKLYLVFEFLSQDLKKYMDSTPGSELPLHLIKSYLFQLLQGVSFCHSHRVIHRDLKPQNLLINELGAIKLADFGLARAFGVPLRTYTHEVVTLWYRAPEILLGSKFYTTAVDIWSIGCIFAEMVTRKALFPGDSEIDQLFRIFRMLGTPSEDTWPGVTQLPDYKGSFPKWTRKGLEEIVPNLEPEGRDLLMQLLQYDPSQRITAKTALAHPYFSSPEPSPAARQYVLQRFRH
Serine/threonine-protein kinase Chk2 (Homo sapiens), sequence (O96017 whole entry): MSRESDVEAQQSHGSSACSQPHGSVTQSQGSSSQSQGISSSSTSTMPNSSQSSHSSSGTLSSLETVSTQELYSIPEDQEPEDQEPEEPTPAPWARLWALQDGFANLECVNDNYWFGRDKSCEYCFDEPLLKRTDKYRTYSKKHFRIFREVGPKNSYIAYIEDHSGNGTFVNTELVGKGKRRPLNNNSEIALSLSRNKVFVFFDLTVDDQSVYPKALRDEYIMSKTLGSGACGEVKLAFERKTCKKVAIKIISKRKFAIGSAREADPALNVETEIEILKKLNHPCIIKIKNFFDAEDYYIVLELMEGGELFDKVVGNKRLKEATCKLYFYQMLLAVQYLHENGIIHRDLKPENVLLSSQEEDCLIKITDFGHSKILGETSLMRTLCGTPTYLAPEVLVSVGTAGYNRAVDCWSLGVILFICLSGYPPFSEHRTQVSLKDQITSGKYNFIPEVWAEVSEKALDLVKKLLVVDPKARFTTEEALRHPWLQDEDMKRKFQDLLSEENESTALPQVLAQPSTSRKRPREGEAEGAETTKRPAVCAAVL
Casein kinase I isoform gamma-1 (Homo sapiens), sequence (Q9HCP0 whole entry, looked up, canonical isoform): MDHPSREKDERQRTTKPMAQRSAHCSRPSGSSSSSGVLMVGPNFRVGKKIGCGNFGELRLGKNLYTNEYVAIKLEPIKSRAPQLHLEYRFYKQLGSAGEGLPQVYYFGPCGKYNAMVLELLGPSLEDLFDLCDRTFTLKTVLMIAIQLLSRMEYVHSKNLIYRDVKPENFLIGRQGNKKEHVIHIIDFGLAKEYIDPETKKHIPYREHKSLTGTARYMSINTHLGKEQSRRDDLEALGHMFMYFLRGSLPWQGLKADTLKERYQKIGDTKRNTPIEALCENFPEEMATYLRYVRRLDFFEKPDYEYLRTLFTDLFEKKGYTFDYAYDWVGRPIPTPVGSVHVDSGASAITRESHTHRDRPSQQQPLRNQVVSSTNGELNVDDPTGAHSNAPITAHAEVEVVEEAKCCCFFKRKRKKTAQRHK

As to `O=C(O)/C=C/c1cc(Br)c(Br)c(Br)c1Br`, the residual activity in assay [1] amounted to 103%; in assay [2] it was 87%; in assay [3] it was 94%; in [4] it was 84%; in [5], 76%; in assay [6] it was 100%. Besides, the residual activity in [7] turned out to be 95%; in [8], 104%; in assay [9], 89%; in assay [10] it was 69%; in assay [11], 13%; in [12], 107%. In addition, the residual activity was 97% in [13]; 59% in assay [14]; 33% in [15]; 103% in [16]; 76% in assay [17]; 56% in assay [18]. Also, the residual activity in assay [19] turned out to be 12%.
`Nc1n[nH]c2nc3ccccc3nc12`: the residual activity in assay [1] amounted to 83%; in [2] it was 28%; in assay [3], 80%; in assay [4] it was 35%; in assay [20], 92%; in assay [5] it was 41%. Also, the residual activity was determined as 92% in assay [6]; 69% in assay [7]; 89% in assay [8]; 76% in assay [9]; 59% in assay [10]; 36% in [11]. For the same compound, the residual activity in [12] came out at 90%; in assay [13], 79%; in [14], 82%; in [15] it was 61%; in assay [16] it was 79%; in assay [17] it was 69%. Moreover, the residual activity is 75% in assay [18] and 34% in [19].
Take `O=c1cc(N2CCNCC2)oc2c(-c3ccccc3)cccc12`: the residual activity in [1] came out at 102%; in assay [2], 84%; in [3], 100%; in assay [4], 71%; in [20] it was 100%; in assay [5], 82%. The residual activity is 93% in [6]; 94% in assay [7]; 94% in assay [8]; 81% in assay [9]; 79% in assay [10]; 42% in assay [11]. Further, the residual activity is 83% in assay [12]; 85% in assay [13]; 90% in assay [14]; 91% in assay [15]; 97% in [16]; 97% in assay [17]. Besides, the residual activity is 88% in [18] and 85% in [19].
Turning to `CCCCc1c(-c2ccc(OC)cc2)[nH]c2nccnc12`, the residual activity amounted to 40% in [1]; 32% in [2]; 19% in assay [3]; 33% in [4]; 25% in [20]; 38% in assay [5]. Besides, the residual activity in assay [6] turned out to be 87%; in assay [7], 58%; in assay [8], 84%; in assay [9], 44%; in assay [10] it was 10%; in [11], 17%. Further, the residual activity turned out to be 44% in assay [14]; 11% in assay [15]; 79% in assay [16]; 77% in [17]; 85% in [18]; 73% in assay [19].
`O=C1C(Cl)=C(N2C(=O)CCC2=O)C(=O)c2ccccc21`: the residual activity is 97% in [1]; 85% in [2]; 95% in assay [3]; 86% in [4]; 119% in [20]; 85% in [5]. For the same compound, the residual activity in [6] was 98%; in assay [7], 86%; in assay [9] it was 89%; in assay [10] it was 86%; in [11], 87%; in assay [12], 94%. The residual activity in assay [13] worked out at 87%; in [14] it was 88%; in assay [15] it was 84%; in assay [18] it was 91%; in assay [19], 85%.
In the case of `O=C1NC(=O)c2c1c1c3ccccc3[nH]c1n1cncc21`, the residual activity in assay [1] came to 48%; in assay [2] it was 27%; in assay [3] it was 49%; in assay [4] it was 30%; in assay [20], 52%; in assay [5], 30%. In addition, the residual activity in assay [6] is 62%; in assay [7], 28%; in [8], 87%; in assay [9], 69%; in assay [10] it was 70%; in assay [11] it was 59%. Also, the residual activity in assay [12] was 18%; in assay [13] it was 14%; in assay [14], 23%; in [15], 8%; in [16], 58%; in assay [17] it was 40%. Further, the residual activity in assay [18] amounted to 15%; in assay [19], 9%.
As to `O=C(c1cc2cc(O)ccc2[nH]1)c1cc2cc(O)ccc2[nH]1`, the residual activity in [1] worked out at 51%; in assay [2], 8%; in assay [3], 23%; in [4], 4%; in assay [20], 37%; in assay [5] it was 6%. Moreover, the residual activity in [6] was 38%; in assay [7], 7%; in [8], 76%; in assay [9] it was 41%; in [10] it was 26%; in [11] it was 4%. Besides, the residual activity in assay [12] turned out to be 76%; in assay [13], 47%; in assay [14] it was 60%; in assay [15], 22%; in assay [16] it was 50%; in assay [17], 10%. For the same compound, the results for the residual activity in assay [18] and in [19] were 74% and 37%, respectively.
In the case of `Cn1sc(=O)n(Cc2ccccc2)c1=O`, the residual activity was determined as 83% in assay [1]; 79% in [2]; 81% in [3]; 81% in assay [4]; 97% in assay [20]; 97% in [5]. The residual activity in [6] is 89%; in assay [7] it was 82%; in assay [8] it was 99%; in [9] it was 86%; in assay [10] it was 93%; in assay [11], 79%. For the same compound, the residual activity in assay [12] amounted to 88%; in [13], 90%; in [14], 71%; in [15], 67%; in assay [16], 96%; in assay [17], 89%. Besides, the residual activity in [18] is 81%; in assay [19], 84%.
With `CC(C)N(CCC(=O)c1ccc2ccccc2c1)Cc1ccccc1`, the residual activity amounted to 86% in assay [1]; 77% in assay [2]; 87% in [3]; 79% in assay [20]; 81% in assay [5]; 87% in assay [6]. Further, the residual activity was found to be 78% in assay [7]; 83% in assay [8]; 82% in assay [9]; 100% in [14]; 72% in assay [15]; 82% in assay [16].
On to `O=c1cc(N2CCOCC2)oc2c1ccc1ccccc12`, for which the residual activity came to 102% in assay [1]; 79% in assay [2]; 80% in assay [3]; 67% in [4]; 100% in assay [20]; 81% in [5]. The residual activity in [6] was determined as 100%; in assay [7] it was 89%; in assay [8] it was 86%; in assay [9], 88%; in assay [10], 95%; in assay [11] it was 70%. The residual activity stood at 90% in assay [12]; 93% in [13]; 111% in [14]; 93% in assay [15]; 100% in assay [16]; 94% in assay [17]. Moreover, the results for the residual activity in assay [18] and in assay [19] were 98% and 86%, respectively.
In the case of `Oc1cccc(-c2nc(N3CCOCC3)c3oc4ncccc4c3n2)c1`, the residual activity in [1] is 118%; in assay [2] it was 97%; in assay [20], 92%; in [5], 91%; in [6], 91%; in [7], 67%. Also, the residual activity in assay [8] was found to be 86%; in assay [9] it was 96%; in [12], 93%; in assay [13] it was 100%; in [14], 100%; in assay [15], 68%. The residual activity was found to be 90% in assay [16], 98% in [17], 83% in assay [18] and 72% in [19].
Regarding `CCCC(=O)Oc1ccc2[nH]c(C(=O)c3cc4ccccc4[nH]3)cc2c1`, the residual activity worked out at 95% in assay [1]; 74% in [2]; 95% in [4]; 74% in assay [20]; 87% in [5]; 79% in [6]. In addition, the residual activity in [7] came out at 74%; in [8] it was 83%; in [9] it was 97%; in assay [10], 108%; in [11], 88%; in assay [12], 79%. In addition, the residual activity in assay [13] is 89%; in assay [14] it was 93%; in assay [15], 97%; in assay [16] it was 90%; in [17], 92%; in [18] it was 87%. For the same compound, the residual activity in [19] turned out to be 101%.

Values taken from ChEMBL document CHEMBL2218924, “A broad activity screen in support of a chemogenomic map for kinase signalling research and drug discovery” (Biochem J, 2013).
